Test results: the supplement of paper PMC6555819

Key:
Test in all cases: PBM binding z-score (relative to random genomic background probes); higher = stronger binding; sequences stand for … in GC…GCGATTGACAGCGTAGAATGAAGG
[1] = test system: FXR:RXRa (NR concentration 270 nM, RXRa partner concentration 90 nM)
How it was run: (§1)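 For binding z-scores, the reference was random background probes on custom Agilent 4×180K protein-binding microarrays. These arrays were incubated 1 h with ligand-free nuclear receptor dimers in PBS pH 7.4, 2% milk, 0.02% Triton X-100, 1 mM DTT, 0.2 mg/mL BSA and 0.4 mg/ml salmon testes DNA. Fluorescence was scanned after antibody detection of each partner (one per run) and regression-normalized.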

[2] = test system: LXRa homodimer (NR concentration 270 nM)
How it was run: as §1

[3] = test system: LXRb homodimer (NR concentration 270 nM)
How it was run: as §1

[4] = test system: PPARa:RXRa (NR concentration 270 nM, RXRa partner concentration 90 nM)
How it was run: as §1

[5] = test system: PPARg:RXRa (NR concentration 180 nM, RXRa partner concentration 90 nM)
How it was run: as §1

[6] = test system: PPARg:RXRa 270nM:90nM, anti-RXR (NR concentration 270 nM, RXRa partner concentration 90 nM)
How it was run: as §1

[7] = test system: PPARg:RXRa 30nM:10nM, anti-RXR (NR concentration 30 nM, RXRa partner concentration 10 nM)
How it was run: as §1

[8] = test system: PPARg:RXRa 90nM:30nM, anti-RXR (NR concentration 90 nM, RXRa partner concentration 30 nM)
How it was run: as §1

[9] = test system: PPARg:RXRa DBDmut IVT, anti-RXR (DBD mutation: RXRa K156A/R161A, NR concentration 270 nM, RXRa partner concentration 90 nM)
How it was run: as §1

[10] = test system: PPARg:RXRa IVT, anti-PPARg (NR concentration 270 nM, RXRa partner concentration 90 nM)
How it was run: as §1

[11] = test system: PPARg DBDmut:RXRa IVT, anti-PPARg (DBD mutation: PPARg1 K132A/R137A, NR concentration 270 nM, RXRa partner concentration 90 nM)
How it was run: as §1

[12] = test system: PPARg DBDmut IVT, anti-PPARg (DBD mutation: PPARg1 K132A/R137A, NR concentration 270 nM)
How it was run: as §1

[13] = test system: PPARg homodimer (NR concentration 180 nM)
How it was run: as §1

[14] = test system: PXR:RXRa (NR concentration 270 nM, RXRa partner concentration 90 nM)
How it was run: as §1

[15] = test system: PXR homodimer (NR concentration 270 nM)
How it was run: as §1

[16] = test system: RARa:RXR (NR concentration 270 nM, RXRa partner concentration 90 nM)
How it was run: as §1

[17] = test system: RARa homodimer (NR concentration 270 nM)
How it was run: as §1

[18] = test system: RARb:RXRa (NR concentration 270 nM, RXRa partner concentration 90 nM)
How it was run: as §1

[19] = test system: RARb homodimer (NR concentration 270 nM)
How it was run: as §1

[20] = test system: LXRa:RXRa (NR concentration 270 nM, RXRa partner concentration 90 nM)
How it was run: as §1

Sequence	PBM binding z-score [1]	PBM binding z-score [2]	PBM binding z-score [3]	PBM binding z-score [4]	PBM binding z-score [5]	PBM binding z-score [6]	PBM binding z-score [7]	PBM binding z-score [8]	PBM binding z-score [9]	PBM binding z-score [10]	PBM binding z-score [11]	PBM binding z-score [12]	PBM binding z-score [13]	PBM binding z-score [14]	PBM binding z-score [15]	PBM binding z-score [16]	PBM binding z-score [17]	PBM binding z-score [18]	PBM binding z-score [19]	PBM binding z-score [20]
ACTCGGAGGACAAAGGTCAGGGCTACGCCAGTGA	4.61	1.43	-0.0403	4.98	9.17	7.08	5.85	7.6	0.813	3.76	0.115	-0.434	4.95	4.18	0.463	5.81	1.53	4.69	4.65	–
CCGAGTTGGTCAAGGTCACACACGCTATAGGTAC	4.37	1.98	0.352	4.35	3.12	3.37	0.931	2.65	1.59	3.09	0.702	0.995	3.6	4.94	5.4	4.96	2.02	4.17	4.42	–
CCTTACGGGTTACTCCAGGTTATAGCATCGGAGT	2.01	5.38	-0.167	1.45	0.504	0.711	-0.136	0.413	0.986	0.994	0.298	-0.838	0.398	2.52	0.558	1.68	0.599	1.02	0.561	–
AGAATGAGATTACCAAAGATCAGGGAAACGCTTG	-0.562	-0.342	-0.574	-0.285	0.538	-0.216	-0.00239	0.0878	-0.34	-0.595	0.561	0.0997	-0.0322	-0.245	-0.0511	-0.182	-0.0131	-0.301	-0.938	–
CGTCCAAAGTCAAAGGTCAGTGAAGAGATGACGG	3.96	1.31	0.637	5.06	5.73	5.88	3.89	5.37	0.242	2.41	0.349	0.905	3.27	3.97	0.811	5.61	1.11	4.53	4.29	–
TCTCGGAGGAAACGAAAGGTCAGAGCTCGACATC	1.86	2.91	-0.0498	3.66	1.74	3.9	2.92	3.77	1.21	0.961	-0.0511	-0.298	2.23	3.7	0.181	4.48	1.31	3.73	4.28	–
ATATGTAGGTCAAGGGTCATTCAGGTTGGTTCGC	7.27	5.58	2.07	–	–	10.5	11.7	11.7	8.58	9.34	5.02	3.68	4.44	–	2.53	–	1.72	5.35	5.1	6.25
CCTACTGGGCCGTTCAGAGGTCATTGATCATATG	2.45	5.59	0.189	3.56	1.33	2.48	0.658	1.67	1.34	2.34	-0.522	-0.314	1.94	4.75	2.25	4.52	0.491	2.7	3.78	–
CTATGTAGGTTAGGGGGGTCATTCAGTTTGAAAG	5.78	3.89	–	5.95	9.03	7	5.35	7.07	6.54	6.9	–	–	4.93	6.22	11.2	5.88	3.17	4.13	4.06	5.66
CTATGTAGGTCAAGGGGGTCATTCAGTTTGAAAG	7.19	4.49	–	–	–	9.27	8.54	10.3	8.6	9.07	–	–	5.3	–	13.1	–	2.29	5.06	4.85	5.9
ATATGTAGGTTAGGGGTCATTCAGGTTGGTTCGC	6.13	4.58	3.55	6.51	11.4	9.8	10.2	11	7.09	7.13	1.75	2	5.22	–	6.76	–	2.76	3.82	4.47	5.98
GGAACGAGGGCAAAGTTCATAGCATCTGTCGACG	4.26	3.9	-0.156	6.24	–	9.67	9.74	10.7	4.19	6.1	0.354	-0.0901	3.42	5.81	4.46	6.65	0.559	4.01	3.75	4.95
ACTTACGGGTCAACGAGGTCATAGCACGCGTATA	7.21	3.72	1.13	–	6.76	6.81	3.78	5.73	4.12	5.29	2.33	3.32	4.63	–	11.6	7.02	2.3	4.82	5.04	6.34
TCGAGTAGGTCACGGGGGCATTCAGGGATGAAGA	6.7	1.07	–	6.09	9.41	7.99	5.9	7.7	6.73	7.67	–	–	3.98	4.92	1.77	5.53	1.36	4.66	4.32	5.3
TATCAAAGTTCAAAGGTAACGTAAGTATCCACAC	6.87	6.56	3.08	5.56	6.12	6.03	3.65	5.24	0.181	2.37	1.61	1.66	2.55	5.83	4.87	6.67	2.48	5.07	3.91	–
TACCCTAGGTCATTGGGCCAGTATAGTACGCATC	4.66	8.18	3.83	4.06	4.27	4.04	1.23	2.96	3.2	4.36	0.464	0.484	1.89	1.94	0.578	2.56	0.228	3.87	3.25	–

Sequence	PBM binding z-score [1]	PBM binding z-score [2]	PBM binding z-score [3]	PBM binding z-score [4]	PBM binding z-score [5]	PBM binding z-score [6]	PBM binding z-score [7]	PBM binding z-score [8]	PBM binding z-score [9]	PBM binding z-score [10]	PBM binding z-score [11]	PBM binding z-score [12]	PBM binding z-score [13]	PBM binding z-score [14]	PBM binding z-score [15]	PBM binding z-score [16]	PBM binding z-score [17]	PBM binding z-score [18]	PBM binding z-score [19]	PBM binding z-score [20]
ATCAAAAGGTCGAGGTGAGTATAGAGAAAGGGAA	4.62	0.533	1.32	4.75	3.37	3.94	1.51	2.81	0.945	2.79	1.63	1.54	2.27	2.86	1.09	–	1.57	4.53	3.28	4.01
ATATGTAGGTTAAAGGTCATTCAGGTTGGTTCGC	7.3	6.86	2.72	–	–	11	13.3	13.6	8.31	8.56	4.82	3.73	4.43	–	7.91	–	3.28	4.74	4.8	6.58
CTATGTAGGTTACGGGGGTCATTCAGTTTGAAAG	5.4	2.93	–	6.13	9.31	7.81	5.47	7.92	7.41	7.98	–	–	2.65	6.2	10.9	6.09	0.56	3.71	4.09	5.54
TCTAGTTGGTCTAAGGTCACACACTCGAAATGCG	4.14	2.63	1.6	4.7	5.15	6.51	5.71	6.57	2.2	3.51	1.67	1.64	4.05	4.79	2.22	5.04	2.5	3.76	4.29	–
TCTCGGAGGACACAAAGGTCAGAGCTTTCCAGAG	3.05	2.17	-0.2	3.86	3.27	4.43	3.16	4.07	1.57	2.39	-0.467	-0.672	2.65	4.46	3.76	4.59	1.37	4.22	4.77	–
CCTGCTAGGTCAAAGGTCAGCTAAAGCAGCTCGC	7.56	2.52	1.05	–	–	10.2	11.3	12.6	5.89	7.37	3.16	2.19	7.33	–	0.666	–	3.79	–	4.91	6.38
TAGCCTAGGTCATTCAGGGGCCAGCATAGAAAGC	4.87	0.45	0.706	3.89	2.37	2.62	0.723	1.28	2.03	2.78	0.63	0.0516	1.32	2.37	-0.172	3.95	-0.134	3.92	3.42	–
TCTAGTTGGTCAAAGGTCACGCACTCGAAATGCG	6.9	4.78	1.9	6.76	12	10.2	12.6	12.2	3.84	6.68	3.73	2.56	6.55	–	1.96	–	4.59	–	5.32	6.16
TCGTGTAGGTTACGGGGGCATTCAGGGATGAAGA	3.84	1.21	–	–	6.02	6.17	4.82	5.8	5.22	6.27	–	–	3.1	3.98	2.98	3.71	1.46	3.34	2.92	3.76
AGTCAAAGTTCATCTAGGTAACATAAGATATGCT	6.39	5.61	2.08	5.11	6.9	6.54	3.85	5.76	1.1	3.9	1.75	1.67	2.88	5.28	6.9	4.2	1.96	4.94	3.71	–
CGAACTAGGTCATTGACAGGACAATGAATAGTAA	4.51	0.605	-0.0587	5.06	7.97	6.6	3.9	5.84	8.11	8.41	3.96	1.94	1.77	2.07	0.487	2.45	0.188	3.77	2.88	–
CCGAATAGGTTACGAGGGGGCATTCAGTGCGAAT	3.52	2.43	–	–	2.08	3.71	2	2.62	2.73	3.59	–	–	2.64	5.5	5.9	3.8	0.865	2.89	2.69	7.98
CGTCCAAGGTCAAAGGTCAATGAAGAGATGACGG	8.53	4.31	2.18	–	10.8	9.12	8.3	9.78	3.66	6.01	0.925	0.0116	3.92	7.05	1.95	8.9	1.95	6.08	5.56	7.3
ATATGTAGGTTGGGGTCATTCAGAAAGTAGGGAA	5.99	2.32	4.74	6.11	7.05	6.09	3.16	5.4	3.81	4.46	–	2.36	3.59	6.18	3.64	6.42	3.34	3.75	4.06	5.41
ATATGTAGGATAGCTGGGGTCATTCAGACTAGGC	3.09	1.63	1.33	4.6	2.42	3.01	1.01	2.38	3.17	2.82	0.891	1.52	5.47	5.76	2.24	5.49	1.21	2.54	3.16	–
